# Measured values published in the supplement of paper PMC10811239.
# Tested on: LEGO organoid PT (PTEN-/-; TP53-/-)
# Assay: bioluminescence (viable cell) signal fold change after vs before treatment, normalised to DMSO (ratio); higher = more tumour cell growth / less inhibition
# Settings: 10 µM; treatment time 6 days
# Protocol: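 Luc2-labelled iPSC-derived glioblastoma-like organoids (LEGOs, genotypes PT = PTEN-/-;TP53-/-, PTCC = plus CDKN2A/B-/-, PTN = plus NF1-/-) were treated with 10 uM drug for 6 days (applied every other day) at 37 C. Bioluminescence imaging was done before treatment and 2 days after the last dose. BLI signals were normalised to the DMSO control on the same day and then to the pre-treatment signal (N=3).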
row,Compound,bioluminescence
1,CCc1c2c(nc3ccc(OC(=O)N4CCC(N5CCCCC5)CC4)cc13)-c1cc3c(c(=O)n1C2)COC(=O)[C@]3(O)CC [Irinotecan],2.7
2,CC1=C(CC(=O)O)c2cc(F)ccc2/C1=C\c1ccc(S(C)=O)cc1 (stereo not given) [Sulindac],2.8
3,CN(C)CCCN1c2ccccc2CCc2ccccc21.Cl [Imipramine hydrochloride],0.921
4,CC/C(=C(/CC)c1ccc(O)cc1)c1ccc(O)cc1 [Diethylstilbestrol],1.01
5,N=C(N)NCCCC[C@@H]1NC(=O)CCSSC[C@@H](C(N)=O)NC(=O)[C@@H]2CCCN2C(=O)[C@H](Cc2c[nH]c3ccccc23)NC(=O)[C@H](CC(=O)O)NC(=O)CNC1=O [Eptifibatide],1.89
6,CN=C(NC#N)NCCSCc1nc[nH]c1C [Cimetidine],1.14
7,Nc1cccc2c1C(=O)N(C1CCC(=O)NC1=O)C2=O (stereo not given) [Pomalidomide],1.5
8,CNCC[C@@H](Oc1ccccc1C)c1ccccc1.Cl [Atomoxetine hydrochloride],0.833
9,N[C@H]1CONC1=O [L-Cycloserine],0.758
10,CN1CC(=O)N2[C@H](c3ccc4c(c3)OCO4)c3[nH]c4ccccc4c3C[C@@H]2C1=O [Tadalafil],1.59
11,NNC(=O)c1ccncc1 [Isoniazid],0.807
12,Cl.O[C@@H](c1cc(C(F)(F)F)nc2c(C(F)(F)F)cccc12)[C@H]1CCCCN1 [Mefloquine hydrochloride],0.499
13,COc1ccc(Cl)cc1C(=O)NCCc1ccc(S(=O)(=O)NC(=O)NC2CCCCC2)cc1 [Glyburide],2.23
14,COc1cc2ncnc(Nc3ccc(F)c(Cl)c3)c2cc1OCCCN1CCOCC1 [Gefitinib],1.78
15,C/C=C(/C)C(=O)O[C@H]1C(C)=C[C@]23C(=O)[C@@H](C=C(CO)[C@@H](O)[C@]12O)[C@H]1[C@@H](C[C@H]3C)C1(C)C [Ingenol Mebutate],0.841
16,CNCCCC1c2ccccc2C=Cc2ccccc21.Cl [Protriptyline hydrochloride],0.749
17,CCCCCOC(=O)Nc1nc(=O)n([C@@H]2O[C@H](C)[C@@H](O)[C@H]2O)cc1F [Capecitabine],2.21
18,Cl.Clc1cccc(Cl)c1NC1=NCCN1 [Clonidine hydrochloride],1.1
19,Cl.CNCC\C=C1\c2ccccc2CCc2ccccc12 [Nortriptyline hydrochloride],0.795
20,N[C@H](C(=O)O)[C@H](O)c1ccc(O)c(O)c1 [Droxidopa],1.08

row,Compound,bioluminescence
1,CNC(=O)c1cc(Oc2ccc(NC(=O)Nc3ccc(Cl)c(C(F)(F)F)c3)cc2)ccn1 [Sorafenib],0.335
2,COC(c1ccccc1)(c1ccccc1)[C@H](Oc1nc(C)cc(C)n1)C(=O)O [Ambrisentan],0.999
3,CCN(CC)CC#CCOC(=O)C(O)(c1ccccc1)C1CCCCC1 (stereo not given) [Oxybutynin],0.449
4,CCc1cc(/C(C)=N/OCc2ccc(C3CCCCC3)c(C(F)(F)F)c2)ccc1CN1CC(C(=O)O)C1 [Siponimod],0.646
5,CN(C)CCc1c[nH]c2ccc(CS(=O)(=O)N3CCCC3)cc12.O=C(O)CC(O)C(=O)O [Almotriptan Malate],1.74
6,Cl.Cc1ccsc1\C(=C\CCN1CCC[C@H](C1)C(O)=O)c1sccc1C [Tiagabine hydrochloride],1.04
7,CC(=O)OCC(=O)[C@@]1(O)[C@H](C)C[C@H]2[C@@H]3CCC4=CC(=O)C=C[C@]4(C)[C@@]3(F)[C@@H](O)C[C@@]21C [Dexamethason acetate],1.76
8,Cc1c(C)c2c(c(C)c1O)CC[C@@](C)(CCC[C@H](C)CCC[C@H](C)CCCC(C)C)O2 [α-Vitamin E],1.31
9,CC(C)c1c(C(=O)Nc2ccccc2)c(-c2ccccc2)c(-c2ccc(F)cc2)n1CC[C@@H](O)C[C@@H](O)CC(=O)[O-].CC(C)c1c(C(=O)Nc2ccccc2)c(-c2ccccc2)c(-c2ccc(F)cc2)n1CC[C@@H](O)C[C@@H](O)CC(=O)[O-].[Ca+2] [Atorvastatin Calcium],1.09
10,O=c1[nH]c(=O)n(C2CCCO2)cc1F (stereo not given) [Tegafur],1.04
11,C[C@@H]1O[C@]2(CS1)CN1CCC2CC1.C[C@@H]1O[C@]2(CS1)CN1CCC2CC1.Cl.Cl.O [Cevimeline hydrochloride hemihydrate],0.884
12,CCc1nc(N)nc(N)c1-c1ccc(Cl)cc1 [Pyrimethamine],0.65
13,Cc1cccc(N(C)C(=S)Oc2ccc3ccccc3c2)c1 [Tolnaftate],1.01
14,CS(=O)(=O)c1cccc(C[C@H](NC(=O)c2c(Cl)cc3c(c2Cl)CCN(C(=O)c2ccc4ccoc4c2)C3)C(=O)O)c1 [Lifitegrast],1.49
15,FC(F)(F)C(Cl)Br (stereo not given) [Anestan],1.01
16,CCCOc1ccc(S(=O)(=O)NCCC2CCCN2C)cc1-c1nc2c(CCC)nn(C)c2c(=O)[nH]1 (stereo not given) [Udenafil],1.36
17,CN(C)C(=N)NC(=N)N [Metformin],0.733
18,CN(C)CCCN1c2ccccc2CCc2ccc(Cl)cc21.Cl [Clomipramine hydrochloride],0.859
19,O=C1NC(=O)C(c2ccccc2)(c2ccccc2)N1 [Phenytoin],0.795
20,CCCCS(=O)(=O)N[C@@H](Cc1ccc(OCCCCC2CCNCC2)cc1)C(=O)O [Tirofiban],0.741
